# Values without a mark were called inactive. Records with an inconclusive call do not appear. Entries that show only a call come without a potency. Activity calls are given as the source filed them. The call rests on the fitted dose curve; in most records, active means well fitted curve in the direction sought with a large enough effect; inconclusive means small, poorly fitted or top-dose-only effect, or another doubt; inactive means no such curve, though single readings can be large; an effect the other way counts as inactive or inconclusive.
# How the values were obtained:
# [1] = target: Glutathione peroxidase 1 (Homo sapiens) (UniProt P07203); experiment: Primary qHTS Assay for Inhibitors of Recombinant Selenoprotein Glutathione Peroxidase 1 (GPX1) (AID 1845191); further: nearly all actives have a fitted effect of over 65% in size; further: potency means the concentration at half of the fitted maximal effect
# In short: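 GR-coupled assay: compounds preincubated 30 min at room temperature with GPX1, then reaction started with CHP; final 10 nM GPX1, 1 mM GSH, 0.5 mM CHP, 0.5 mM NADPH, 100 nM GR, 0.01% BSA, pH 7.5 Tris buffer. NADPH fluorescence (340/450 nm) read at 0 and 15 min.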
# [2] = target: Phospholipid hydroperoxide glutathione peroxidase GPX4 (Homo sapiens) (UniProt P36969); experiment: Primary qHTS Assay for Inhibitors of Recombinant Selenoprotein Glutathione Peroxidase 4 (GPX4) (AID 1845192); further: nearly all actives have a fitted effect of over 65% in size; on activity change, negative = inhibition: series mostly up to about 50 µM
# In short: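 GR-coupled assay: recombinant GPX4 preincubated 30 min with compound at room temperature; final 200 nM GPX4, 1 mM GSH, 0.5 mM cumene hydroperoxide, 0.5 mM NADPH, 100 nM GR, 0.01% BSA, pH 7.5 Tris. NADPH fluorescence (340/450 nm) read at 0 and 15 min.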
# [3] = target: Luciferin 4-monooxygenase (Photinus pyralis) (UniProt P08659); experiment: Primary firefly luciferase (FLuc) qHTS assay for identification of artifact compounds. (AID 1845220); further: nearly all actives have a fitted effect of over 60% in size; on activity change, negative = inhibition: series mostly up to about 54 µM
# In short: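 Titrated compounds were incubated 15 min at RT, protected from light, with luciferin and ATP at 10 uM; reaction started with 10 nM FLuc, luminescence imaged at 5 min, and concentration-response fitted by Hill equation.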
# [4] = tested on: Nanoluciferase (engineered Oplophorus gracilirostris luciferase); experiment: Primary Nanoluciferase (NLuc) qHTS assay for identification of artifact compounds. (AID 1845222);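 further: NLuc secreted into diluted conditioned medium of S16 cells; series mostly up to about 54 µM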
# In short: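 qHTS format, against NLuc in S16 cell-conditioned medium. Nano-Glo substrate 1:100 was added after 15 min at room temperature. Luminescence was taken after a further 5 min.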
# [5] = Primary redox qHTS assay for identification of artifact compounds. (AID 1845223)
# In short: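 Amplex Red (25 uM) and HRP (250 mU/mL) in HBSS, with compounds for 15 min, then 250 uM DTT for 30 min, room temperature, dark. Fluorescence 525/598 nm read; normalized to DMSO and 10 uM DA3003; Hill fit.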
# Phospholipid hydroperoxide glutathione peroxidase GPX4 (Homo sapiens), sequence (P36969 whole entry, looked up): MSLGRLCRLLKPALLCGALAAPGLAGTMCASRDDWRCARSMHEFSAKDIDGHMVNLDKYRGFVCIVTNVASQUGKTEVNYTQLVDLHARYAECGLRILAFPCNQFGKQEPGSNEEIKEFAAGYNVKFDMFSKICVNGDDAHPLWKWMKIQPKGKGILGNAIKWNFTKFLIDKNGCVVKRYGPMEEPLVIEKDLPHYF
# Glutathione peroxidase 1 (Homo sapiens), sequence (P07203 whole entry, looked up): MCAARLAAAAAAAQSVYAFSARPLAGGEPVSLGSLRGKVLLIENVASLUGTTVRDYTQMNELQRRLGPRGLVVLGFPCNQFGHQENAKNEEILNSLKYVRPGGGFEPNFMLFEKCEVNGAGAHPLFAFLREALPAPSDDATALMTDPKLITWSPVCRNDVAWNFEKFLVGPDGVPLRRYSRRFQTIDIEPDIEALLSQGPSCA
SMILES,Potency [1],Potency [2],Potency [3],Potency [4],Potency [5],"activity change, negative = inhibition [3]","activity, negative = inhibition [4]"
O=C(CCc1ccccc1)c1c(O)c([C@@H]2O[C@H](CO)[C@@H](O)[C@H](O)[C@H]2O)c(O)c([C@@H]2O[C@H](CO)[C@@H](O)[C@H](O)[C@H]2O)c1O,inactive,inactive,inactive,inactive,–,–,–
CC1=C2C(=O)C=C(CO[C@@H]3O[C@H](CO)[C@@H](O)[C@H](O)[C@H]3O)[C@@H]2[C@H]2OC(=O)[C@H](C)[C@@H]2CC1,inactive,inactive,inactive,inactive,inactive,–,–
CC1(C)C(=O)CCC2(C)C1C(O)C=C1COC(=O)C12O (stereo not given),inactive,inactive,inactive,inactive,inactive,–,–
COc1c2c(c(C)c3c1C(=O)OC3)OC1(C)CC(O)C34OC(OC)(CC(O)C3(C)C1C2)OC4(C)C (stereo not given),inactive,inactive,inactive,inactive,–,–,–
C=C(CCO[C@@H]1O[C@H](CO)[C@@H](O)[C@H](O)[C@H]1O)C(=O)O,inactive,inactive,inactive,inactive,inactive,–,–
CC1=C[C@@H]2[C@H]3[C@@H]4O[C@@](C)(CC[C@H]4O)[C@H]3CC(=O)[C@]23C(=O)N[C@@H](CC(C)C)[C@@H]3[C@@H]1C,inactive,inactive,inactive,inactive,–,–,–
CC(=O)OC/C(=C/C(=O)O)CC[C@@H]1C(CO)=CC[C@@H]2C(C)(C)CCC[C@@]12C,inactive,inactive,inactive,inactive,–,–,–
C/C(=C\C(=O)C[C@@]12C(=O)O[C@]3(C)CC[C@H]1C[C@H]23)C(N)=O,inactive,inactive,inactive,inactive,–,–,–
Cc1nc(-c2cccnc2)sc1C(=O)Nc1ccccc1-c1cn2c(CN3CCOCC3)csc2n1,inactive,inactive,inactive,inactive,inactive,–,–
CC(C)=CCC/C(C)=C/CO[C@@H]1O[C@H](CO[C@@H]2O[C@@H](CO)[C@H](O)[C@H]2O)[C@@H](O)[C@H](O)[C@H]1O,inactive,inactive,inactive,inactive,–,–,–
COc1cc2c(cc1OC)N1C(=O)C[C@@]34C=CC[N@+]5([O-])CC[C@H]2[C@H](CC3)[C@@]145,inactive,inactive,inactive,inactive,–,–,–
CC1(C(=O)O)CC[C@]2(C(=O)OC3OC(CO)C(O)C(O)C3O)CC[C@]3(C)C(=CCC4[C@@]5(C)CC[C@H](OC6OCC(O)C(O)C6OC6OC(CO)C(O)C(O)C6O)C(C)(C)C5CC[C@]43C)C2C1 (stereo not given in full),inactive,inactive,–,–,–,0.425% [at 11.6 µM],1.15% [at 11.6 µM]
C=C1CCC2C(C)(C)CC(=O)CC2(C)C1CCC(C)CCO (stereo not given),inactive,inactive,inactive,inactive,–,–,–
COc1cc([C@@H](O[C@@H]2O[C@H](CO)[C@@H](O)[C@H](O)[C@H]2O)[C@@H]2CO[C@H](c3ccc(O)c(OC)c3)[C@H]2CO)ccc1O,inactive,inactive,inactive,inactive,inactive,–,–
COC(=O)[C@H](c1ccccc1Cl)N1CCC2SC(=O)C=C2C1 (stereo not given in full),8.06 µM (active),inactive,inactive,inactive,–,–,–
C=C[C@H]1[C@H](O[C@@H]2O[C@H](CO)[C@@H](O)[C@H](O)[C@H]2O)OC=C(C(=O)OC)[C@H]1CC=O,inactive,inactive,inactive,inactive,inactive,–,–
COc1cc(/C=C/C(=O)O[C@H]2C[C@@H]3C(C(=O)O)=CO[C@@H](O[C@@H]4O[C@H](CO)[C@@H](O)[C@H](O)[C@H]4O)[C@@H]3[C@H]2C)ccc1O,inactive,inactive,inactive,inactive,–,–,–
CCC/C=C/C=C/C1CC(O)C(O)C(=O)C1CO (stereo not given),inactive,inactive,inactive,inactive,–,–,–
CCCCNc1nc(N)c2[nH]c(=O)n(Cc3ccc(OCCN(C)C)nc3)c2n1,inactive,inactive,inactive,inactive,–,–,–
CC[C@@H]1[C@H]2CCCCN3C(=O)C[C@H]([C@@H]4[C@H]1OC(=O)[C@H]4C)[C@@H]23,inactive,inactive,inactive,inactive,–,–,–
COc1cc(C[C@@]2(O)CO[C@@H](c3ccc(O[C@@H]4O[C@H](CO)[C@@H](O)[C@H](O)[C@H]4O)c(OC)c3)[C@H]2CO)ccc1O,inactive,inactive,inactive,inactive,–,–,–
COc1cc(C(=O)OC[C@@]2(O)CO[C@@H](O[C@H]3[C@H](Oc4ccc(O)cc4)O[C@H](CO)[C@@H](O)[C@@H]3O)[C@@H]2O)cc(OC)c1O,inactive,inactive,inactive,inactive,inactive,–,–
O=C(/C=C/c1ccc(O)cc1)O[C@@H]1C[C@@](O)(C(=O)O)C[C@@H](O)[C@@H]1O,inactive,inactive,inactive,inactive,inactive,–,–
O=C(Cc1ccccc1)OC[C@H]1O[C@H](O[C@H]2O[C@H](CO)[C@@H](O)[C@H](O)[C@H]2O)[C@H](O)[C@@H](O)[C@@H]1O,inactive,inactive,inactive,inactive,inactive,–,–
CN(C)c1ccc(C2O[C@@H](c3ccccc3)C[C@H](c3ccccc3)O2)cc1 (stereo not given in full),inactive,inactive,inactive,inactive,inactive,–,–
C=C(CO)C(=O)O[C@H]1C[C@@]23O[C@@H]2CC/C(=C/[C@H]2OC(=O)C(=C)[C@H]12)CO[C@H]3O,inactive,inactive,inactive,inactive,inactive,–,–
Cc1[nH]c2ccccc2c1CC(=O)N[C@@H](Cc1ccccc1)C(=O)N(C)c1ccccc1,inactive,inactive,inactive,inactive,inactive,–,–
CC(C)CC(=O)NCCn1cc(C(=O)O)c(=O)cc1C(O)c1ccccc1 (stereo not given),inactive,inactive,inactive,inactive,inactive,–,–

# — PubChem BioAssay (NCATS)
